Potency and activity change, negative = inhibition data for 40 molecules are collected here from PubChem BioAssay (Tox21).

Inconclusive results are not listed. A call without a number means that no potency is given here. Unmarked numbers belong to inactive results. Active and inactive are the calls of the source. Calls come from the whole dose curve; as a rule, active = well fitted inhibition curve with a large enough effect in the repeat runs; inconclusive = weak or mixed curves; inactive = no such curve, though single readings can be large or run the other way.
Potency is the fitted concentration of half-maximal effect.

Sequence of Cytochrome P450 2D6 (Homo sapiens) (P10635 whole entry, looked up): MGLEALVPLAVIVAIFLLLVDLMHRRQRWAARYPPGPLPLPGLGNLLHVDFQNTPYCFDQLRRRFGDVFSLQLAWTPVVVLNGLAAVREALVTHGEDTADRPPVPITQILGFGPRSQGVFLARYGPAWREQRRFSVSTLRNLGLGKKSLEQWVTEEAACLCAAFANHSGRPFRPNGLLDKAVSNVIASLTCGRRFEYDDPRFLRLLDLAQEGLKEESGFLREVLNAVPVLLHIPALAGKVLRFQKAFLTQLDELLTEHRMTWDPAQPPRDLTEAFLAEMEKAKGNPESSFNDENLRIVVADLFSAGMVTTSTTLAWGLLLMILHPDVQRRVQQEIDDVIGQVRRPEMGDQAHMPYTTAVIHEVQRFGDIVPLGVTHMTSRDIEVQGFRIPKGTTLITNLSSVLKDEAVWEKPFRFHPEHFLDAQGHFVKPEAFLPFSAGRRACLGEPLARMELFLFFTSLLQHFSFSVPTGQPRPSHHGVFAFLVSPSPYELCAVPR

For the test, the target named is Cytochrome P450 2D6 (Homo sapiens) (UniProt P10635). The test is described as follows: Cytochrome P450 Family 2 Subfamily D Member 6 (CYP2D6) small molecule antagonists: luciferase reporter qHTS assay (AID 1671196). Note: nearly all actives have a fitted effect of over 50% in size. The following applies: P450-Glo CYP2D6 enzyme assay, luciferin luminescence, 1 h; series mostly up to 115 µM. From the text:
U.S. Tox21 Program National Center for Advancing Translational Sciences [NCATS] U.S. Environmental Protection Agency [EPA] National Institutes of Environmental Health Sciences [NIEHS] National Toxicology Program [NTP] U.S. Food and Drug Administration [FDA] Tox21 Assay Overview: Cytochrome P450 (CYP) enzymes are membrane-bound hemeproteins that play a key role in metabolism of drugs and xenobiotics. Evaluation of the effect of chemicals on CYP isozymes is useful to minimize the adverse drug reactions and toxicities in drug development process. Tox21 chemicals were tested for their effect on CYP enzyme activities by using P450-Glo (TM) screening systems (Promega Corporation, Madison, WI). These systems provide a luminescent method containing proluciferin substrates and are converted to luciferin products by CYP isozymes. The luciferin products formed are detected with a luciferin detection reagent, and the amount of light produced is proportional to CYP activity. P450-Glo (TM) CYP2D6 screening system (Catalog. No. V9890) was used to detect the compounds that interfere in CYP2D6 activity.
Tox21 Assay Protocol Summary: Two ul of enzyme-substrate mix was dispensed into medium binding white/solid 1536-well plates (Greiner Bio-One North America Inc., Monroe, NC) using a BioRaptr Flying Reagent Dispenser (FRD, Beckman Coulter, Brea, CA). […] The assay plates were incubated at room temperature for 10 min. Then 2 ul of NADPH regeneration solution was added to each well of the assay plates using an FRD and incubated at room temperature for 1 h. The reaction was stopped by adding 4 ul of detection reagent using an FRD and after 20 min incubation at room temperature the luminescence signal was measured using a ViewLux plate reader (Perkin Elmer, Shelton, CT). Data were expressed as relative luminescence units.
(In general: In a reporter assay the amount or activity of a reporter protein is the signal.)
For `O=C(OCC(O)CO)c1ccccc1Nc1ccnc2c(C(F)(F)F)cccc12` (stereo not given), the Potency is 30.9 µM (active). The same measure, in the same setting: with `CCCC(=O)C(C)=O` the entry was “inactive”. As for `CCCCCCCC/C=C\CCCCCCCC(=O)OCCCC`, the activity change, negative = inhibition was -8.07% [at 23.6 µM]. Take `CC(C)NCC(O)COc1ccc(COCCOC(C)C)cc1` (stereo not given): the Potency result was “inactive”.

With `Cc1cccc(C)c1OCC(C)N` (stereo not given), the Potency was 13.8 µM (active). On the same count and under the same terms, with `CCCC/C=C\CCCCCCCCCC=O` the entry was “inactive”.

Take `O=S(O)(O)=S`: the activity change, negative = inhibition was -0.0268% [at 10.5 µM]. With `O=C(CCN1CCN(CCO)CC1)N1c2ccccc2Sc2ccc(C(F)(F)F)cc21`, the Potency result was “inactive”. On the same count and under the same terms, with `CC(=O)c1ccc2c(c1)Cc1ccccc1-2` the entry was “inactive”. On the same count and under the same terms, with `CC(COC(C)(C)C)OCCCO` (stereo not given) the figure was 63.3 µM (active); with `O=C(O)CCSSCCC(=O)O`, “inactive”; with `CCCOC(OCCC)OCCC`, “inactive”. Regarding `NS(=O)(=O)c1ccc(NC(=O)CCC(=O)O)cc1`, the Potency result is “inactive”. Same read-out and setting: with `O=C(O)c1ccc(Cl)cc1Cl` the entry was “inactive”; with `CC(=O)Nc1ccc(S(=O)(=O)Nc2ccc([N+](=O)[O-])cc2)cc1`, “inactive”; with `O=C(Nc1ccc(Cl)c(Cl)c1)C1CC1`, “inactive”. Still for that read-out and setting: with `BrCc1cccc(Oc2ccccc2)c1` the figure was 35.6 µM (active).

With `ClCCCl`, the Potency result is “inactive”. On the same count and under the same terms, with `O=C(OCc1ccccc1)C(=O)OCc1ccccc1` the entry was “inactive”; with `COc1ccc(-c2cc(=O)c3c(O)cc(O[C@@H]4O[C@H](CO[C@@H]5O[C@@H](C)[C@H](O)[C@@H](O)[C@H]5O)[C@@H](O)[C@H](O)[C@H]4O)cc3o2)cc1O`, “inactive”.

For `CCCCCCCCC(=O)Cl`, the Potency entry was “inactive”. On the same count and under the same terms, with `Brc1ccc(-c2ccccc2)cc1` the entry was “inactive”; with `C=CC(OCC)OCC`, “inactive”; with `C=Cc1ccccn1`, “inactive”. Same read-out and setting: with `O=C1CC(c2ccc(Cl)cc2)CC(=O)N1` the entry was “inactive”. Same read-out and setting: with `CC(C)(C)c1cc(CCC(=O)NN)cc(C(C)(C)C)c1O` the figure was 35.6 µM (active); with `O=C(O)Cc1ccc(Cl)cc1Cl`, 31.7 µM (active). `N[C@@H](CCC(=O)Nc1ccc([N+](=O)[O-])cc1)C(=O)O`: the Potency result was “inactive”. On the same count and under the same terms, with `CCCCCCOC(=O)CC` the entry was “inactive”; with `Cc1cccc(C)c1NC(=O)c1ccccc1C(=O)O`, “inactive”.

Turning to `COc1ccc2c(c1)C(=O)N(CCc1ccc(S(=O)(=O)NC(=O)NC3CCCCC3)cc1)C(=O)C2(C)C`, the Potency result was “inactive”.

Turning to `COc1cc(N)ccc1C`, the Potency was 12.5 µM (active). Still for that read-out and setting: with `C[Si](C)(C)C` the entry was “inactive”. The same measure, in the same setting: with `C[C@H](CCC(=O)O)[C@H]1CC[C@H]2[C@@H]3C(=O)C[C@@H]4CC(=O)CC[C@]4(C)[C@H]3CC(=O)[C@]12C` the entry was “inactive”; with `Cc1cc(C(C)(C)C)c(O)c(C)c1CC1=NCCN1`, 1.55 µM (active). On the same count and under the same terms, with `O=C(O)C(=O)Cc1ccccc1` the entry was “inactive”; with `CCCOC(=O)C(C)O` (stereo not given), “inactive”. Consider `C=C(C)C(=O)OCc1ccccc1`, for which the Potency result is “inactive”.

`CCCCCOC(=O)CCC`: the Potency result is “inactive”. For the molecule `COc1cc(C(=S)N2CCOCC2)cc(OC)c1OC`, the Potency result is “inactive”.
